Data from the supplement of paper PMC11732987, “Enantioselective OTUD7B fragment discovery through chemoproteomics screening and high-throughput optimisation” (Communications Chemistry, 2025).

Assays:
Experiment in all cases: log2 ratio of Biotin-Ahx-Ub-VS probe labelling (fragment/DMSO); higher = less target engagement (more negative = stronger competition), active = hit call of the paper (q ≤ 0.05, log2 ratio ≤ -1)
Conditions in all cases: compound concentration: 200 uM; treatment time: 3 h
USP34 = USP34 (UniProt Q70CQ2)
Chain of USP34 (Q70CQ2 whole entry, the tested form may be a part): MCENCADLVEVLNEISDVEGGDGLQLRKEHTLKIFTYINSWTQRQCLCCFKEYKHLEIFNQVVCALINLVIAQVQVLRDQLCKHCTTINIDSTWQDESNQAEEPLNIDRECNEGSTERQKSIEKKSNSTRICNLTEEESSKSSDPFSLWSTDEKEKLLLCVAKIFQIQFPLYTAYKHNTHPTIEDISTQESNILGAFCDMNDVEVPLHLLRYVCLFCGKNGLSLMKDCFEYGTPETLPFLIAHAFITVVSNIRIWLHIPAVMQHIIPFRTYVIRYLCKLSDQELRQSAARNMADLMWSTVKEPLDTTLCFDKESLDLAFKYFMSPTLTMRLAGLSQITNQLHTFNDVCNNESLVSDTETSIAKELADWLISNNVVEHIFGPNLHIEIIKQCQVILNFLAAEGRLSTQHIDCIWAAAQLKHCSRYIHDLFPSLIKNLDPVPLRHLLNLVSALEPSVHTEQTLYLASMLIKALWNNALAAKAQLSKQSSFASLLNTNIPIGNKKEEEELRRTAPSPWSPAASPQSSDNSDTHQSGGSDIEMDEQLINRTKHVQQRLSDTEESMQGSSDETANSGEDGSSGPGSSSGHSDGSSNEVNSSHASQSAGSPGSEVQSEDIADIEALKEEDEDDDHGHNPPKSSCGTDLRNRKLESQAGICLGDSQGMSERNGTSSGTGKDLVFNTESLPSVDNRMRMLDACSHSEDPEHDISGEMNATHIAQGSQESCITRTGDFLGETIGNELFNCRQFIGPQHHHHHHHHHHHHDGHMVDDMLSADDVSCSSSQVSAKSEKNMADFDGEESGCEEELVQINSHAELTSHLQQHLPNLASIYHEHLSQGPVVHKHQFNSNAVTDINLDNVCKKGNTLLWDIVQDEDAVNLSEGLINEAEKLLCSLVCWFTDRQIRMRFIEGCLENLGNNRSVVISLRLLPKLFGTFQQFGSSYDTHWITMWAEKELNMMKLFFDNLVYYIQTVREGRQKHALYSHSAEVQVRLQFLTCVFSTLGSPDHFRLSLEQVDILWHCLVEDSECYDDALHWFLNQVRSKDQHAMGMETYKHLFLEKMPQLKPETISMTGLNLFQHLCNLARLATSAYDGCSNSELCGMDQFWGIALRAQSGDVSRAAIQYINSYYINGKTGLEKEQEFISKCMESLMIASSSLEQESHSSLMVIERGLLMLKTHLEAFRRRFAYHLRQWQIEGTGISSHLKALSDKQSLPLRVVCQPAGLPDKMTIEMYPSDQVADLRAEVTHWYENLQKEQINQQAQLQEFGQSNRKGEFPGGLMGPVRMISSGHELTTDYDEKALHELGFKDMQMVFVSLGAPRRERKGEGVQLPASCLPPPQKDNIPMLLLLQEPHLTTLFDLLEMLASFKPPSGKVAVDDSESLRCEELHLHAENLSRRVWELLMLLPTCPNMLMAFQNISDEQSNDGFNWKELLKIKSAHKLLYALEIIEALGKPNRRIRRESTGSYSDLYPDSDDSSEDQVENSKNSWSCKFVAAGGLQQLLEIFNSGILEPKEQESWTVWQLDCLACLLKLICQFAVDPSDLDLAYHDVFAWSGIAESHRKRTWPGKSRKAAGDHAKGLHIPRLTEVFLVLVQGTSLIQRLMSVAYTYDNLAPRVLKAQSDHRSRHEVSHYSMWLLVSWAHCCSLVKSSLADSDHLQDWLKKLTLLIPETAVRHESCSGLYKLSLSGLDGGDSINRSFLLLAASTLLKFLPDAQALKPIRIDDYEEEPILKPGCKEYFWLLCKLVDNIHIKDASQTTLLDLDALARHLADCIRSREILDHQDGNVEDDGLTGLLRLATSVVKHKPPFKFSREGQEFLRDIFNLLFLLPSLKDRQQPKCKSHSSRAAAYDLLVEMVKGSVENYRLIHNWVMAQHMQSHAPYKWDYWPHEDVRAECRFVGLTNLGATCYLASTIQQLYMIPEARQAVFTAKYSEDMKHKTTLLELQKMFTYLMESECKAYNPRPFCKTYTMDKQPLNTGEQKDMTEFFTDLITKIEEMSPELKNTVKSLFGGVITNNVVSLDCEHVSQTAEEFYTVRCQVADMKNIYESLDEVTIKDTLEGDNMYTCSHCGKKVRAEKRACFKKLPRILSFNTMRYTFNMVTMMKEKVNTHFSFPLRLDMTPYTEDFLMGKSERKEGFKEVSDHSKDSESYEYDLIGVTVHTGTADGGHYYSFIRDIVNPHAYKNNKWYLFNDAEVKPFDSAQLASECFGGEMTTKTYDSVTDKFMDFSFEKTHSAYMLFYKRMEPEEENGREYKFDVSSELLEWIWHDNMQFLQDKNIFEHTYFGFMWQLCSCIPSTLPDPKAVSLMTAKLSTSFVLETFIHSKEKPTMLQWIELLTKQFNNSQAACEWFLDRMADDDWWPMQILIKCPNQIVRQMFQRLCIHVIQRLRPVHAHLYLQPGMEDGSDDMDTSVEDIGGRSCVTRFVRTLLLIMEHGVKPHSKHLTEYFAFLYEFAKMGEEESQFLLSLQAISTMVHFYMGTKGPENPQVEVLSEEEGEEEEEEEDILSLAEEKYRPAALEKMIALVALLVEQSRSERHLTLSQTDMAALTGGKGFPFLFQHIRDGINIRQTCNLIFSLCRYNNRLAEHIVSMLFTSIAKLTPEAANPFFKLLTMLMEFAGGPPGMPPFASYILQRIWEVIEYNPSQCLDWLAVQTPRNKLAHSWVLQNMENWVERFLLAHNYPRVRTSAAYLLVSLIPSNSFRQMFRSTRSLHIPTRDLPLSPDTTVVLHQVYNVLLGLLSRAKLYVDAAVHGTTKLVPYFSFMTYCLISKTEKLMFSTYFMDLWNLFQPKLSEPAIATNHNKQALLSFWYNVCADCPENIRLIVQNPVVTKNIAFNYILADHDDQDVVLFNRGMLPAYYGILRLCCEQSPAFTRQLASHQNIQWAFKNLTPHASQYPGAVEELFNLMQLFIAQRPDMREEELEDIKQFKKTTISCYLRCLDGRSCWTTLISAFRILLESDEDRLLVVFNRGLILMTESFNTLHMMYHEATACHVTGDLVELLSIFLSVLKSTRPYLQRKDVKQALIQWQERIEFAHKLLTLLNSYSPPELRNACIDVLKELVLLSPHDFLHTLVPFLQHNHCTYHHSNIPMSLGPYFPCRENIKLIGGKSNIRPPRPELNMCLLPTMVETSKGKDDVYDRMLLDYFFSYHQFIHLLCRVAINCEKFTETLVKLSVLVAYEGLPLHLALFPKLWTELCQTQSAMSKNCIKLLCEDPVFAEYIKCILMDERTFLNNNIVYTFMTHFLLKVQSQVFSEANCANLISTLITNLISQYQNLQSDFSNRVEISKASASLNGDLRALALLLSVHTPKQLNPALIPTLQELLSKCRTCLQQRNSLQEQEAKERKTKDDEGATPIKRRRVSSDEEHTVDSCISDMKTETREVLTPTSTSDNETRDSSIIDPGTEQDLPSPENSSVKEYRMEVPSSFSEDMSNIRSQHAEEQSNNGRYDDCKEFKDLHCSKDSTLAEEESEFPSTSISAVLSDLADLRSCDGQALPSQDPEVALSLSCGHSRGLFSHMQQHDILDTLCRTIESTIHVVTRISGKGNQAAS
Outline: (§1)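 Values give the average log2 ratio of fragment to vehicle, assessed by unpaired t-test on global-median-normalised Spectronaut label-free quantities. Proteins needed ≥2 unique peptides. HEK293T lysate (495 µg per sample) was treated in triplicate with fragment at 200 µM or vehicle for 3 h and then with Biotin-Ahx-Ub-VS at 0.5 µM final for 1 h. Labelled DUBs were NeutrAvidin-enriched, digested and run by diaPASEF LC-MS/MS.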

USP36 = target: T1, USP36 (UniProt Q9P275)
T1 sequence (whole entry): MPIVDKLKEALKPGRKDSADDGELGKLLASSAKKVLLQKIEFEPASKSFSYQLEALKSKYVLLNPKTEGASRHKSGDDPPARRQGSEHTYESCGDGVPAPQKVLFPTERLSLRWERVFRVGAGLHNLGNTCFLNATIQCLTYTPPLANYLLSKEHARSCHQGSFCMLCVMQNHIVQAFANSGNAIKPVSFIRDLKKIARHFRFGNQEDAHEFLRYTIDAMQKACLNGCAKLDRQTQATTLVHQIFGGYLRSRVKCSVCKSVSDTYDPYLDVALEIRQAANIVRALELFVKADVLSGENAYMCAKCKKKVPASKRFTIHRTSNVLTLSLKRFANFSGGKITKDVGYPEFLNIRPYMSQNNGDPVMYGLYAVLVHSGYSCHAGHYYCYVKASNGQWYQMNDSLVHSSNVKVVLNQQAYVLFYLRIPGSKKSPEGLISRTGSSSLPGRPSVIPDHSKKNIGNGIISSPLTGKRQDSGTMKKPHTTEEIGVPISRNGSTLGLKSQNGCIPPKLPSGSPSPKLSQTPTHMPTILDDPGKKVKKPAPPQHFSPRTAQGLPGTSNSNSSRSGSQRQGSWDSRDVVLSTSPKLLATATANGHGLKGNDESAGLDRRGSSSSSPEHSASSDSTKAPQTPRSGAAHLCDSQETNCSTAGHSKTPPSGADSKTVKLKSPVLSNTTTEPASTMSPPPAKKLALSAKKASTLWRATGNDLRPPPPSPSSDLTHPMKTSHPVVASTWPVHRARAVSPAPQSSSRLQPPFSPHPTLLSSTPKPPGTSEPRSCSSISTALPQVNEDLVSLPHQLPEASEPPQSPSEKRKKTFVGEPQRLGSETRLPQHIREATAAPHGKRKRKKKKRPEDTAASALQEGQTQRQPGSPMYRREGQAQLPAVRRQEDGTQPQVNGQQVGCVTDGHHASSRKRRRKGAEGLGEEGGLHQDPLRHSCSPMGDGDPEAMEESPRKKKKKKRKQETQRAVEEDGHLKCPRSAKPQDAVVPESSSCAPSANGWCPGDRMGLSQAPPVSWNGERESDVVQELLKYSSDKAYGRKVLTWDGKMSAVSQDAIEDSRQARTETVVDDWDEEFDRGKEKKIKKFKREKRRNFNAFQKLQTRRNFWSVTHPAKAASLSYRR
Outline: as §1

USP38 = target: T2, USP38 (UniProt Q8NB14)
T2 sequence (whole entry): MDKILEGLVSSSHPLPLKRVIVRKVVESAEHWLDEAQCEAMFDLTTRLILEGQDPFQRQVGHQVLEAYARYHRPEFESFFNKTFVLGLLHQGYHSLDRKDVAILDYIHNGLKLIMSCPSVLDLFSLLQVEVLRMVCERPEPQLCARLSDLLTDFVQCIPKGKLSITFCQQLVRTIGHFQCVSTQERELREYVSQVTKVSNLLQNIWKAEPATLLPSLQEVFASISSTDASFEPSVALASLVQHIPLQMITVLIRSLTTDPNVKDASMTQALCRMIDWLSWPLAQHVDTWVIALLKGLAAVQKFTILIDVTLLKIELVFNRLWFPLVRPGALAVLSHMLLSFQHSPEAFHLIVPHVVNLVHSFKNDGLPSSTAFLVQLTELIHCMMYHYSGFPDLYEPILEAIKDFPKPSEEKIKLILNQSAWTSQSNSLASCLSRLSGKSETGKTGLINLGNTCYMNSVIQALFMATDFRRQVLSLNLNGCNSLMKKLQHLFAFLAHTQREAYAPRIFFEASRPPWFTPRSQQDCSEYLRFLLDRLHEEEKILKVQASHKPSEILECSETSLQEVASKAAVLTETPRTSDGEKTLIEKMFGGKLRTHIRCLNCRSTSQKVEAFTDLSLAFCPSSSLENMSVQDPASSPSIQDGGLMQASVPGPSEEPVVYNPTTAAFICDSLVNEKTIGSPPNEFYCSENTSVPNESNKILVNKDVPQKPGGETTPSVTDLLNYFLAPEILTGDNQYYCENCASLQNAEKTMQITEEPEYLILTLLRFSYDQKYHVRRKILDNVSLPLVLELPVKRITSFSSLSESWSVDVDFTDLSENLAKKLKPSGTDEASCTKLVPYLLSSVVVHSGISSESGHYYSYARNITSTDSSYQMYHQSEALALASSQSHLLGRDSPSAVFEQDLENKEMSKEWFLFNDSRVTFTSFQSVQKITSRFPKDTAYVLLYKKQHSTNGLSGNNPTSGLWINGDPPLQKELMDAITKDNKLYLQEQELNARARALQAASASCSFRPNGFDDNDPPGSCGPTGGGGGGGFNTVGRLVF
Outline: as §1

USP39 = target: T3, USP39 (UniProt Q53GS9)
T3 sequence (whole entry): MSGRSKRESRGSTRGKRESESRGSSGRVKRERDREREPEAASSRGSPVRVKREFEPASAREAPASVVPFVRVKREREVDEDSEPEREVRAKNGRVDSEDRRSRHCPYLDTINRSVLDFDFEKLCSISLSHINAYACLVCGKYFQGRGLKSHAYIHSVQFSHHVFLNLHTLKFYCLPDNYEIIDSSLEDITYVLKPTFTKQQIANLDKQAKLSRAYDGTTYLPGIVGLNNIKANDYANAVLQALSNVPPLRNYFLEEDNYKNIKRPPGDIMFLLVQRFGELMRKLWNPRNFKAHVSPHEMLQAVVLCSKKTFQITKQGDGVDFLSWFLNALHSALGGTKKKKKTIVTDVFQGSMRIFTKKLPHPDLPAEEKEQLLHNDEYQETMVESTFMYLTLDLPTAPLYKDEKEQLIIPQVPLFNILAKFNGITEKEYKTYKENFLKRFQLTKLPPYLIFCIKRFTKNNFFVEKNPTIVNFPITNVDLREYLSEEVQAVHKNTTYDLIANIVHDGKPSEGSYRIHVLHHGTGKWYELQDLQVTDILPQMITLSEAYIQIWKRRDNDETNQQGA
Outline: as §1

USP4 = target: T4, USP4 (UniProt Q13107)
T4 sequence (whole entry): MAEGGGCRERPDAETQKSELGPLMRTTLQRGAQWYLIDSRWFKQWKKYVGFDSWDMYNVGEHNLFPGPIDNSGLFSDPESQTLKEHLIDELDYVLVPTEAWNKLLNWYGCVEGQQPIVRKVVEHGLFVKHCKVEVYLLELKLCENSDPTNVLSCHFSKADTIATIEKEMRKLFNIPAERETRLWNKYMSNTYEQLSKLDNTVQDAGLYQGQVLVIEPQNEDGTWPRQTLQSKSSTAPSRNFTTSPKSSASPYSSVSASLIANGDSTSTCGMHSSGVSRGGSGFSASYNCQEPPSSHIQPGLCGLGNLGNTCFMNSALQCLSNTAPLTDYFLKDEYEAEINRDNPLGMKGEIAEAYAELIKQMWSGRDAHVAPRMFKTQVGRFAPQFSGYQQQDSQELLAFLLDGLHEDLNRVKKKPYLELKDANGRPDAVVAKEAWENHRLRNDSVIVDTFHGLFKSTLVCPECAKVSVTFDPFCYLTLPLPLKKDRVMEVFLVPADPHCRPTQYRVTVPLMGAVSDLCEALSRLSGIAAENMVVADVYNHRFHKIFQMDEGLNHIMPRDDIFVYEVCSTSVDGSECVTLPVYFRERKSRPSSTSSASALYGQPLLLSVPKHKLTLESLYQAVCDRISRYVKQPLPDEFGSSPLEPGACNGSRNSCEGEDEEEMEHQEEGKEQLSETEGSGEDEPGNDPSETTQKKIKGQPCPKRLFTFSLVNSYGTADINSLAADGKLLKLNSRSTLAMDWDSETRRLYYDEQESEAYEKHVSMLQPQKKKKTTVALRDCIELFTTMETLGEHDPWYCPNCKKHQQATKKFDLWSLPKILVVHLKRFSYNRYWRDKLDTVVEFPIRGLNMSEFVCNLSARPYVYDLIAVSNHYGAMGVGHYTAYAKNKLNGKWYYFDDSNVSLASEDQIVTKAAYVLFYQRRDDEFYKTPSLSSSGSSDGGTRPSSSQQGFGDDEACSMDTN
Outline: as §1

Measured: log2 ratio of Biotin-Ahx-Ub-VS probe labelling

O=C(CCl)N(C1CCCC1)C1CCS(=O)(=O)C1 (stereo not given)
inactive: USP34 -0.0865 | USP36 -0.298 | USP38 -0.0626 | USP39 0.151 | USP4 0.0894
